We go through 40 molecules from PubChem BioAssay (Tox21).

Activity calls are given as the source filed them. Calls come from the whole dose curve; as a rule, active = well fitted curve in the direction sought with a large enough effect in the repeat runs; inconclusive = weak or mixed curves; inactive = flat fitted curve, though single readings scatter.

The test in a line: qHTS assay to test for compound auto fluorescence at 535 nm (green) in HEK293 cells (AID 720680). The following applies: green autofluorescence 485/535 nm; series mostly up to 91.3 µM. The text has this: U.S. Tox21 Program National Center for Advancing Translational Sciences [NCATS] NIH Chemical Genomics Center [NCGC] U.S. Environmental Protection Agency [EPA] National Institutes of Environmental Health Sciences [NIEHS] National Toxicology Program [NTP] U.S. Food and Drug Administration [FDA] Tox21 Assay Overview: Compound auto fluorescence often interferes with screening of the compound library against various biological targets and signaling pathways. Some of these compounds may have fluorophoric properties. Such properties may interfere with the assay outputs resulting in false positives and/or negatives. To decrease such complications and ensure the compound activities are relevant in terms of biological response, the Tox21 10K compound library was screened for auto fluorescence. From the fluorophores used as reporter signals in our screening assays, the auto fluorescence equivalencies of compounds against three fluorophores have been evaluated: Triamterene, Fluorescein and Rose Bengal sodium for blue, green and red fluorescence, respectively. The fluorescence intensities were measured using Excitation/Emission wavelengths at 405/460nm, 485/535nm and 540/590nm for blue, green and red labels, respectively. This assay includes the green fluorescence data.
Tox21 Assay Protocol Summary: 2,000 HEK293 cells in 5 uL of culture medium containing 10% dialyzed FBS per well were dispensed into black wall/clear bottom 1536-well plates using a Multidrop Combi Dispenser (Thermo Scientific). The assay plates were incubated for 4-5 hr at 37C to allow cell attachment to the well bottom, followed by the transfer of 23 nL compound or DMSO vehicle by a pintool work station (Kalypsys, San Diego, CA). After the assay plates were incubated overnight at 37C and 5% CO2, fluorescence intensities in the assay plates were measured by an Envision (PerkinElmer, Shelton, CT) plate reader using three labels for measuring blue, green and red fluorescence at […] 460, 535 and 590nm respectively.
A general note: Quantitative high-throughput screening tests each substance at several concentrations.
With `CC(C)(C)C(O)(CCc1ccc(Cl)cc1)Cn1cncn1` (stereo not given), the call was inactive. As for `CC1C=[C-]C=C1.[C-]#[O+].[C-]#[O+].[C-]#[O+].[Mn]`, the result was inactive. For `C#CC(C)(C)NC(=O)c1cc(Cl)cc(Cl)c1`, the molecule was classed as inactive. To `O=C1CCCN1` belongs “inactive”; to `O=c1ccc(=O)[nH][nH]1`, “inactive”; to `CCOC(=O)c1ccccc1C(=O)OCC`, “inactive”. Consider `COC(=O)NS(=O)(=O)c1ccc(N)cc1`, for which the call was inactive. To `CCOP(=S)(OCC)SCCSCC` belongs “inactive”; to `COC(=O)c1ccccc1N`, “inactive”. On to `C1CN2CCN1CC2`, for which the call was inactive.

Turning to `CC(C)NC(=O)N1CC(=O)N(c2cc(Cl)cc(Cl)c2)C1=O`, the molecule was classed as inactive.

As for `Oc1ccccc1Cl`, the result was inactive. As to `Nc1ccc(Br)cc1`, the outcome was inactive.

On to `Nc1c(Cl)c(Cl)nc(C(=O)O)c1Cl`, for which the result was inactive. For `OCCN(CCO)CCO`, the result was inactive.

On to `CCC12COCN1COC2`, for which the call was inactive. To `C[C@]12CC[C@H]3[C@@H](CC[C@@]45O[C@@H]4C(O)=C(C#N)C[C@]35C)[C@@H]1CC[C@@H]2O` belongs “inactive”. Then `CN1C(=O)CN=C(c2ccccc2)c2cc(Cl)ccc21`, with “inactive”; and `CN=C=S`, with “inactive”; and `COC(=O)NC(=S)Nc1ccccc1NC(=S)NC(=O)OC`, with “inactive”.

With `C1CC2OC2CC1C1CO1` (stereo not given), the call was inactive. Regarding `COc1ccc2c3c1O[C@H]1[C@@H](O)C=C[C@H]4[C@@H](C2)N(C)CC[C@@]341`, the result was inactive. Then `O=C(NC(=O)c1c(F)cccc1F)Nc1cc(Cl)c(OC(F)(F)C(F)C(F)(F)F)cc1Cl` (stereo not given), with “inactive”. On to `CCCCN(CC)C(=O)SCCC`, for which the molecule was classed as inactive.

In the case of `COCCl`, the molecule was called inactive.

As for `C#CCN(C)[C@H](C)Cc1ccccc1`, the result was inactive. On to `O=C(O)c1ccccn1`, for which the outcome was inactive. Take `CCC[CH2][Sn]([Cl])([Cl])[Cl]`: the outcome was inactive. Then `CN(C)[C@@H]1C(=O)C(C(N)=O)=C(O)[C@@]2(O)C(=O)C3=C(O)c4c(O)cccc4[C@@](C)(O)[C@H]3C[C@@H]12`, with “inactive”; and `Clc1ccccc1Cl`, with “inactive”; and `O=[N+]([O-])c1ccc(Oc2ccc(Cl)cc2Cl)cc1`, with “inactive”. For the molecule `CC(C)(Cl)Cl`, the molecule was classed as inactive.

Turning to `CC1OC(C)OC(C)O1` (stereo not given), the call was inactive. To `CCNc1nc(NC(C)C)nc(SC)n1` belongs “inactive”; to `CCN(CC)CCO`, “inactive”; to `CC(=O)C=C(C)C`, “inactive”. For the molecule `ClCc1cccnc1`, the molecule was called inactive.

On to `O=S(=O)(c1ccc(O)cc1)c1ccc(O)cc1`, for which the outcome was inactive. Then `CCOP(OCC)OCC`, with “inactive”. Turning to `CCOP(=S)(OCC)Oc1cnc2ccccc2n1`, the call was inactive.
